# Reference: PubChem BioAssay (EPA / NIEHS)
# Calls of active or inactive are those of the source. Rule for the calls: active = hit-call score of the fitted dose curve at least 0.9, where 1 is the maximum; inactive = score below 0.9.
# Assay: ATG_TCF_b_cat_CIS: Attagene CIS-FACTORIAL HepG2 Assay for human T-Cell-Factor with beta-catenin (TCF/b-cat) (AID 2282965)
# Settings: HepG2 TCF/beta-catenin cis-reporter transcription, actives raise or lower the signal
# Outline: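 Endogenous TCF/LEF activity read as reporter transcript level via RT-PCR and capillary electrophoresis fluorescence in transfected HepG2, 24 h exposure; gain or loss of signal fitted against DMSO controls.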
SMILES,outcome,AC50
CCOP(=O)(SC(C)CC)N1CCSC1=O (stereo not drawn),inactive,
COc1cc(OC)nc(Sc2cccc(Cl)c2C(=O)O)n1,inactive,
CON=C(C(=O)OC)c1ccccc1CON=C(C)c1cccc(C(F)(F)F)c1,inactive,
CC(C)=CC1C(C(=O)OCN2C(=O)C3=C(CCCC3)C2=O)C1(C)C (stereo not drawn),inactive,
CCOP(=S)(OCC)SCCSCC,inactive,
CCOP(=S)(OCC)OC(Cl)C(Cl)(Cl)Cl (stereo not drawn),inactive,
CNC(=O)ON=C(C)SC,inactive,
CCCOc1nn(C(=O)NS(=O)(=O)c2ccccc2C(=O)OC)c(=O)n1C,inactive,
CCOP(=S)(OCC)Oc1ccc([N+](=O)[O-])cc1,inactive,
CC[C@H](C)[C@H]1O[C@]2(C=C[C@@H]1C)C[C@@H]1C[C@@H](C/C=C(\C)[C@@H](O[C@H]3C[C@H](OC)[C@@H](O[C@H]4C[C@H](OC)[C@@H](NC)[C@H](C)O4)[C@H](C)O3)[C@@H](C)/C=C/C=C3\CO[C@@H]4[C@H](O)C(C)=C[C@@H](C(=O)O1)[C@]34O)O2,inactive,
CCNc1nc(Cl)nc(NC(C)(C)C#N)n1,inactive,
CCOP(=S)(OCC)Oc1ccc2c(C)c(Cl)c(=O)oc2c1,inactive,
CSc1nc(NC(C)C)nc(NC(C)C)n1,inactive,
COP(=O)(OC)SCn1c(=O)oc2cc(Cl)cnc21,,10 µM (active)
Cc1nn(-c2cc(NS(C)(=O)=O)c(Cl)cc2Cl)c(=O)n1C(F)F,inactive,
CCC(=NOC/C=C/Cl)C1=C(O)CC(C2CCOCC2)CC1=O (stereo not drawn),inactive,
CNC(=O)ON=C(SC)C(=O)N(C)C,inactive,
COP(=O)(NC(C)=O)SC (stereo not drawn),inactive,
